# High-throughput results deposited in PubChem by several laboratories.
# PfG6PD inh: PfG6PD (Plasmodium falciparum) enzyme inhibition; AID 504690; actives 0.78% (n = 350,000); PfGluPho enzyme, NADPH resazurin-diaphorase fluorescence; inhibition, % at 20 µM;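 active = inhibition reaching at least a set limit at 20 µM in the primary screen, cut at about 59% in these data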;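 also: 0% = DMSO wells with substrate and 100% = DMSO wells lacking glucose-6-phosphate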
# FAS-TE inh: blocks the thioesterase domain of human fatty acid synthase; P49327; recombinant FAS-TE, OMFH fluorogenic substrate, fluorescence endpoint; inhibition, % at 15 µM; actives 0.67% (n = 360,000); AID 602261;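 active = compounds whose normalised, plate-corrected inhibition of enzyme fluorescence in the single-dose primary screen is 50% or more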;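 also: 0% = DMSO with enzyme and 100% = substrate without enzyme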
# Target sequence (P49327 whole entry, looked up, the tested form may be a part): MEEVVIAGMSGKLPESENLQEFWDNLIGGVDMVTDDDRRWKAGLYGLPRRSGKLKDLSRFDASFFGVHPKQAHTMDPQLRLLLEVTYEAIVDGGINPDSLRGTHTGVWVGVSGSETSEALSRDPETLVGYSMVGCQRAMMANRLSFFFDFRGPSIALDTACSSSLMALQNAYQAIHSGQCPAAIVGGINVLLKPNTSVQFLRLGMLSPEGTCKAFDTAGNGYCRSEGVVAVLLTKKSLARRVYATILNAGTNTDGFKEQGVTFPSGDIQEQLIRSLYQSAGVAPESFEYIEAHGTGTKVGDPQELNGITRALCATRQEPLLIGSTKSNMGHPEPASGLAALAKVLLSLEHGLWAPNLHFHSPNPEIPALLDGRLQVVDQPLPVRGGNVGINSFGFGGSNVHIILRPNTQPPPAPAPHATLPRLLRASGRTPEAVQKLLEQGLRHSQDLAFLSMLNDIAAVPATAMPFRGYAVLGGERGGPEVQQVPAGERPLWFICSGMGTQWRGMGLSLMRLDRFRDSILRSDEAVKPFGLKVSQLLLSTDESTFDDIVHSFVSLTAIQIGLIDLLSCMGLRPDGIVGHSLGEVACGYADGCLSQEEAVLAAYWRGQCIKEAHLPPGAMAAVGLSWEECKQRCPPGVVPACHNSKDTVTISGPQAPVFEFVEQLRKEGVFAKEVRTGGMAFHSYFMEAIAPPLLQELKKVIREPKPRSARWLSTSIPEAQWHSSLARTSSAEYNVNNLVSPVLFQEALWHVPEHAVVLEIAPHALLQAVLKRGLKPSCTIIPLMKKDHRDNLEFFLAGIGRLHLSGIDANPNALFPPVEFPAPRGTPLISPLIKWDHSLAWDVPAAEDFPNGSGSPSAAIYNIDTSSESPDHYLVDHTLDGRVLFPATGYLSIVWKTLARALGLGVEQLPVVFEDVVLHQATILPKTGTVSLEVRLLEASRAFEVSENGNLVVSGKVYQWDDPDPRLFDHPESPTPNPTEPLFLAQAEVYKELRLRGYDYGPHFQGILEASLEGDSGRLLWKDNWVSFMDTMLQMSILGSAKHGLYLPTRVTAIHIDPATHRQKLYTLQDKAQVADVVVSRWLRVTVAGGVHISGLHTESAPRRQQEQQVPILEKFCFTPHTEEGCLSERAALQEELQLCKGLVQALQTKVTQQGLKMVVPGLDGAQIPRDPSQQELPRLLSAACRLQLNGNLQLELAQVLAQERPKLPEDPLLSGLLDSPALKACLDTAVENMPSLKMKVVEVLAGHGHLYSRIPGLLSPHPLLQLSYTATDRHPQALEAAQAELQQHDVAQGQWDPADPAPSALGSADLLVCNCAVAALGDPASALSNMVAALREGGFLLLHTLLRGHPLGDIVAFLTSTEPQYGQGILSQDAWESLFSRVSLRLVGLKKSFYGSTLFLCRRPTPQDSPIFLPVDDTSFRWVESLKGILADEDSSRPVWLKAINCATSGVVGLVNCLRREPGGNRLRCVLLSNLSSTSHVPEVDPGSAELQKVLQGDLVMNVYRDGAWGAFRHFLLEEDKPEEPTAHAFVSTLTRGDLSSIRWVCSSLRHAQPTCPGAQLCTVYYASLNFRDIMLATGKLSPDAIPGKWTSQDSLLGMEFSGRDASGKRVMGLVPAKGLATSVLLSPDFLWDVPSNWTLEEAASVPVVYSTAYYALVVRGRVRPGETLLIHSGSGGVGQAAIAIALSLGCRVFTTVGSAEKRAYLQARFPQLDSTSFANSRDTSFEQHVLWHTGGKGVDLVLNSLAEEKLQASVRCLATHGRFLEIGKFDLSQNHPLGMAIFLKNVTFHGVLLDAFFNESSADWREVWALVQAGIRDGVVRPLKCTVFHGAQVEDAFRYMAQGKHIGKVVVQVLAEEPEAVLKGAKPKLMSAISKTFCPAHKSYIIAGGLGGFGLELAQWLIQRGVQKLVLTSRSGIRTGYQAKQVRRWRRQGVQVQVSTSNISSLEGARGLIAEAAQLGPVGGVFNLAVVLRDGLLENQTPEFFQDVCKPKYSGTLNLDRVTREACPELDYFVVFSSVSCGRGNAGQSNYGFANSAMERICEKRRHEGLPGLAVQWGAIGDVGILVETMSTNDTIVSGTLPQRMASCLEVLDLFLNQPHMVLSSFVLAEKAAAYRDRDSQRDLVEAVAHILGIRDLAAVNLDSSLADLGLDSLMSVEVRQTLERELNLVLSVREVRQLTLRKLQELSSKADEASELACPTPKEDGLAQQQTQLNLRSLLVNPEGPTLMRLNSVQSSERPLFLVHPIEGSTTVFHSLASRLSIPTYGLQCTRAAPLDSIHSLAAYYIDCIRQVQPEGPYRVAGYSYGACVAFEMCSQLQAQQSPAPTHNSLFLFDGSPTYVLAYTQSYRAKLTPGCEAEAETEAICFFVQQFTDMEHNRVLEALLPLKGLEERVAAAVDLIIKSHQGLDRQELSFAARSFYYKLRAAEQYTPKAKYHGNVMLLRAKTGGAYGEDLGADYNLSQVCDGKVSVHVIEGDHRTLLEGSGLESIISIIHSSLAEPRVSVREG
# proKLK7 act: activates the human kallikrein-7 zymogen | actives 0.9% (n = 370,000) | P49862 | activation, % at 7 µM | purified proKLK7, EDANS-DABCYL substrate fluorescence; 100% is mature enzyme control, 0% vehicle;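 active = activation above the mean of all tested compounds plus 3 SD, computed per campaign excluding outliers beyond control limits, cut at about 13% in these data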
# Neddylation inh: inhibitors of human cullin neddylation; calls only at 25 µM; AID 651699; TR-FRET cullin neddylation, biochemical; P61081+Q13564; actives 0.58% (n = 360,000); in the data active = inhibition above about 36%
# Neddyl conf: cullin neddylation inhibition, confirmation; shares compounds with Neddylation inh; TR-FRET cullin neddylation biochemical assay; calls only at 25 µM; actives 13% (n = 1,800); AID 652217; in the data active = inhibition above about 40%;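 also: neddylation substrate is the cullin 1 ring ligase complex with SKP2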
# The depositor's hits bear a star; i = inactive; . = no result given; + = active, no number. In the library only some 2.7% were active in any assay of this set; here they are far more common.
SMILES,PfG6PD inh,FAS-TE inh,proKLK7 act,Neddylation inh,Neddyl conf
Cc1ccccc1Cn1cc(CN2[C@@H](CC(C)C)COc3cc(Br)ccc3S2(=O)=O)nn1,.,.,0,.,.
COc1ccc(CC(NC(C)=O)C(=O)NC2CCN(c3nc(C)cc(C)c3C#N)CC2)c(OC)c1 (stereo unspecified),18,-3,-1,+,i
N#Cc1nc(-c2cccc3ccccc23)oc1NCCN1CCOCC1,-2,23,.,.,.
COc1ccc(C2C3=C(CC(C)(C)CC3=O)Nc3c2c(=O)[nH]c(=O)n3Cc2ccccc2)cc1OC (stereo unspecified),-5,-4,-43,+,.
O=Cc1ccc(Sc2nnc(-c3ccccc3)o2)c([N+](=O)[O-])c1,94*,32,.,i,.
CCOC(=O)C1=C(C)NC2=C(C(=O)CCC2)C1c1cccs1 (stereo unspecified),-5,-9,3,i,.
CC(=O)Nc1ccc(S(=O)(=O)Nc2nc3ccccc3nc2Nc2cccc(O)c2)cc1,-25,-3,0,+,.
COc1ccc(N2C(=O)c3ccccc3NC2(C)C)cc1,1,0,5,.,.
NS(=O)(=O)c1ccc(CCNC(=O)c2ccc3nc4ccc(Cl)cc4c(=O)n3c2)cc1,19,4,0,+,.
COc1cccc(/C=C/C(=O)OCC(=O)NCc2ccco2)c1,-3,-4,3,+,i
CCOCCN1CCN(c2c(C)c(C)nc3cc(-c4cc(OC)cc(OC)c4)nn23)CC1,25,3,-3,+,i
Cc1ccc(Oc2ccc(S(=O)(=O)N3CCOCC3)cc2C(N)=O)c(-n2nc3ccccc3n2)c1,7,-2,1,+,.
COC(=O)[C@]12C[C@H](CC(=O)NCCCN3CCCC3=O)C(=O)N(CCc3ccc(OC)c(OC)c3)C1=C[C@H](C1CCCC1)O[C@@H]2C,.,.,0,.,.
COc1ccc(S[C@]2(C(=O)N3CCOCC3)CC(=O)N(C(=O)CCc3ccccc3)[C@@H]2c2ccc(OC)cc2)cc1,.,.,1,.,.
CSCc1ccc(C(=O)OCC(=O)NC2CCCC2)o1,-8,-3,1,i,.
CN(CCO)S(=O)(=O)c1ccc2c(c1)C(=NO)c1cc(S(=O)(=O)N(C)CCO)ccc1-2,-14,-63,11,+,i
CCOC(=O)c1[nH]c2ccc(OC)cc2c1NC(=O)c1ccccc1C(=O)O,14,0,-1,+,i
CN(C(=O)c1cccc(NC(=O)Cc2cccc(NC(=O)C3CCN(S(=O)(=O)c4cccc([N+](=O)[O-])c4)CC3)c2)c1)C1CC1,6,8,0,i,.
O=C1Cn2c(nc3ccccc32)-c2ccccc2N1,-7,-6,-15,i,.
COc1ccc2oc(C(=O)OCC(=O)N(C)C3CCCCC3)c(C)c2c1,7,12,-3,+,.
COc1ccc(NC(=O)C2CCCN(c3cnccn3)C2)cc1 (stereo unspecified),-7,-5,0,i,.
Cc1c(C)c2c(OCC(=O)NCc3ccncc3)cc3c(c2oc1=O)CCC(C)(C)O3,32,-13,-7,i,.
C/C=C(\C)C(=O)O[C@H](c1cc2ccc(=O)oc2cc1OC)[C@@H](O)C(C)(C)O,-11,-4,1,+,i
COCCNc1nc2cc(-c3ccc(C)cc3)sc2c(=O)n1C,.,-4,1,i,.
CCOC(=O)c1c(-c2ccccc2)n(C)c2ccc(O)cc12,-12,1,0,+,.
SMILES,PfG6PD inh,FAS-TE inh,proKLK7 act,Neddylation inh,Neddyl conf
Cc1ccc(-c2cccc(-c3cc(=O)oc4ccc(C(C)(C)C)cc34)c2)cc1,7,20,0,i,.
Cc1cc(C)c(S(C)(=O)=O)c(=O)[nH]1,-1,-3,0,i,.
COc1ccc2c(c1)c(C(=O)N/N=C/c1cccc(O)c1)c(C)n2C,21,-7,-1,i,.
O[C@H]1C[C@H](c2ccccc2)N(Cc2cccs2)C[C@@H]1n1cc(-c2ccc(F)cc2)nn1,26,27,0,i,.
CC(NC(=O)C(C)N1c2cccc3cccc(c23)S1(=O)=O)c1ccccc1 (stereo unspecified),-4,11,-2,+,i
Cc1cccc(-n2ncc3c(NC(C)C)ncnc32)c1,26,-7,-1,+,i
CC1CCC2(CC1)CCN(CCCOC(=O)NCc1ccc(Cl)cc1)C2=O (stereo unspecified),.,.,1,.,.
CC(C(=O)NC1CCCC1)N1C(=O)c2cccc3cccc1c23 (stereo unspecified),12,2,8,+,i
O=C1N/C(=C/c2cccn2-c2ccccc2)C(=O)N1Cc1ccccc1F,2,1,0,+,i
CCOC(=O)Nc1c(C(=O)OC)[nH]c2cccc(OC)c12,-4,-1,4,+,i
CCOc1ccccc1N(C(=O)c1snc(C(N)=O)c1N)C(C(=O)NCC1CCCO1)c1ccc2ncccc2c1 (stereo unspecified),1,-3,5,+,i
CCOC(=O)c1cccc(Nc2ncnc3ccc(C)cc23)c1,26,0,2,+,i
CC1(C)Oc2cc3oc(=O)ccc3cc2C[C@@H]1O,1,-11,3,+,.
O=C(O)c1ccc(CSc2nc3ccccc3c(=O)n2-c2ccccc2)cc1,-20,-2,0,i,.
COC(=O)C1=CN(c2ccc(Oc3ccccc3)cc2)C(N)=C(C#N)C1c1ccc(-c2ccccc2)cc1 (stereo unspecified),.,.,0,.,.
Cc1ccsc1/C=N/Nc1nc(Cl)c(Cl)cc1Cl,5,3,-2,+,i
CC(=O)C(N=Nc1ccccc1)(Sc1nnc(-c2ccccc2)n1-c1ccccc1)C(C)=O,2,30,-2,i,.
CCCCC(=O)N1CCN(C(=O)c2ccc3c(c2)nc(C)n3C2CCCC2)CC1,.,.,0,.,.
CN(C)c1ccc2c(=O)c3ccccc3oc2n1,.,-1,0,+,i
Cc1cc(=O)oc2cc(OCC(=O)N3CCCC3)ccc12,1,-4,-2,+,i
CCOc1ccc(N/C=C/C(=O)c2ccc(OC)c(OC)c2)cc1,6,2,-1,+,i
Cc1n[nH]c(=S)n1/N=C/c1ccc(-c2ccccc2[N+](=O)[O-])o1,17,-3,0,i,.
CCC(c1nnnn1CC1CCCO1)N(CCCO)Cc1cc2cccc(C)c2[nH]c1=O (stereo unspecified),-1,-8,4,i,.
CN(C)C(=O)c1ccc(Cc2cn(C)c3ccccc23)nc1,.,-6,1,i,.
Cc1cc(=O)oc2cc(OCC(=O)NCCCn3ccnc3)ccc12,-8,-11,1,i,.
Cc1c(C(=O)O)sc2nc(/C=C/c3cccc(F)c3)[nH]c(=O)c12,12,-2,-2,+,.
CCc1cc(=O)oc2c3c(cc(OCC(=O)Nc4cccnc4)c12)OC(C)(C)CC3,18,17,-5,.,.
O=C1C2C3C=CC(CO)(O3)C2C(=O)N1c1ccccc1-c1ccccc1 (stereo unspecified),82*,-6,.,i,.
NC(=O)c1csc(-c2ccncc2)n1,-10,-4,0,i,.
O=S(=O)(Nc1nc2ccccc2nc1Nc1ccc2c(c1)OCCO2)c1cccs1,-32,2,1,+,.
